This note sets out measurements from the OligoGym collection.
Note: reference of the scale not given here.

The first test has as its target WDR59. Briefly: pooled miR-30 sensor sort-seq; sequence = guide strand. To be noted: shRNA.
In turn, TTAGCTTTCATGGTGGATGTGA returned a sensor-assay potency score (higher = more potent) of 0.497.
The same measure, in the same setting: as for TAGACAACACACAAAGCGCAGC, the figure is -0.806; as for TTGCAGATGGCACACTGCGTGC, -1.5; as for TTGATCTGTCGATTGCCAGAGT, -0.462.

A further test deals with WDR74. Described as above. To be noted: shRNA.
Consider TTTCGCTGAAGATTTACCCCTT, for which the sensor-assay potency score (higher = more potent) came out at 0.223.
The same measure, in the same setting: as for TATCTTCAAAGCATTCTCTTTC, the figure is -0.0108; as for TTCACCGTCCTGTCCGCGCAGC, -1.09.
On the same count and under the same terms, as for TTGAGACTTGAGATAAACCTTA, the figure is 0.692.
TTCAAGATCCCAGTCTCGGTGC had a sensor-assay potency score (higher = more potent) of -0.0333.
As to TAGTGAGTACTCTCCATAGGTG, the sensor-assay potency score (higher = more potent) is -0.709.
Still for that read-out and setting: then TGTCTCTGTGTCTTCTAGGGGC, with -0.152.
Same read-out and setting: as for TATCCTCAAGACTCTGTCCAAG, the figure is -0.997; as for TTCTTCTTTCTCCGTCTCGTTT, -0.81.
Same read-out and setting: as for TGGATCATAAACACGGACCTGG, the figure is 0.064; as for ATATCTTCAAAGCATTCTCTTT, -1.27.
Take TGACAAGCTTCTGTGATCCTGG: the sensor-assay potency score (higher = more potent) was found to be 0.195.

The target of another test is WDR7. Described as above. The note with it: shRNA.
As to TAACACAGTGCATAGCAGCTAA, the sensor-assay potency score (higher = more potent) is -0.462.
Regarding TATTGCTTGAACCATCAGGGAG, the sensor-assay potency score (higher = more potent) is -0.959.
On the same count and under the same terms, then TAGCTGACCATGTAGAACCTGC, with 0.024; and ATATTTGGAACACACAACCAAA, with -1.51; and TTAGACAAACAAGTGATTGATG, with -0.425.
Still for that read-out and setting: then TAAGTGAATCAACAGCAGCAGG, with -1.52; and TGTCTTTATTGCTTGAACCATC, with -1.06; and TTAGGTTTGTCTTTATTGCTTG, with 0.201.
Consider TTTAGAATCTCAACTGCTGTTA, for which the sensor-assay potency score (higher = more potent) turned out to be 0.0218.
On the same count and under the same terms, as for TTTGTCCGTCGTGACATCCTGT, the figure is -0.661; as for TTGTCCGTCGTGACATCCTGTT, -0.875; as for TTAATTTGCAGTTCTACTGAAA, -0.417.

The target of the next test is WDR96. Described as above. To be noted: shRNA.
Regarding TTACACAAAATGATACTCGATT, the sensor-assay potency score (higher = more potent) is -0.176.
The same measure, in the same setting: as for TTTTTGAGTAGTTTCTTGCAGT, the figure is -0.3.
On the same count and under the same terms, then TAATCTTTCAACTTCAGTCTGT, with 0.842; and TACACAAGCACAATCCTCCAGC, with -0.19; and TTGCCTTTCAATTTGGTCCTTC, with 0.277.
Same read-out and setting: then TACATCTTTACTTTCCATCATG, with -0.972; and TAAGTTGTCATAGTGCTCCTTG, with 0.702; and TAGATTTCCGAACAGCTTCTGA, with -0.901.
As to TTTCTCTAGAGCTTAATTCTTC, the sensor-assay potency score (higher = more potent) is -0.586.
Same read-out and setting: then TTGCTGATCATAAACGACGTGC, with 0.0797; and TCATCTTGCACAACAAGCGTTC, with -0.652.
